KB-3-1 cytotox: KB-3-1 parental cell cytotoxicity; AID 1347075; Potency, µM (top dose mostly 46.1 µM), hits mostly cytotoxic; 400,000 compounds, 1.4% hits; KB-3-1 viability, CellTiter-Glo ATP luminescence, 72 h; note: nearly all actives have a fitted effect of over 60% in size
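Parental KB-3-1 viability, qHTS format: 72 h compound exposure, 37 °C; CellTiter-Glo; media-only wells and DMSO plates as controls; concentration-effect fits on corrected data.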
PINK1 expr mod: changes PINK1 expression | PINK1 immunofluorescence, high-content cytometry, 24 h | Potency, µM (titrated, usually from 76.6 µM), actives largely listed as activators | AID 624263 | 410,000 compounds, 0.2% hits; active = well fitted activation curve with a large enough effect; inconclusive = small, poorly fitted or top-dose-only effect; cell line not stated here; note: nearly all actives have a fitted effect of over 65% in size
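Cells are seeded, rested 12 hours, then given compound at five concentrations or DMSO for 24 hours. After fixation, blocking and antibody staining, PINK1 amount and mitochondrial localization are scored; CCCP serves as control.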
MCF10A rereplic: inducers of DNA re-replication in MCF 10A breast cells; MCF 10A DNA re-replication, Hoechst nuclear intensity, 48 h; Potency, µM (titrated, usually from 46.1 µM), hits mostly activators; 350,000 compounds, 2.9% hits; AID 624296; note: nearly all actives have a fitted effect of over 50% in size
ALOX12 inh: inhibitors of human 12S-lipoxygenase ALOX12; P18054; purified 12hLO, xylenol orange hydroperoxide absorbance; Potency, µM (doses to about 108 µM), most hits filed as inhibitors; 580,000 compounds, 1.1% hits; AID 1671190
Target sequence (P18054 whole entry, looked up): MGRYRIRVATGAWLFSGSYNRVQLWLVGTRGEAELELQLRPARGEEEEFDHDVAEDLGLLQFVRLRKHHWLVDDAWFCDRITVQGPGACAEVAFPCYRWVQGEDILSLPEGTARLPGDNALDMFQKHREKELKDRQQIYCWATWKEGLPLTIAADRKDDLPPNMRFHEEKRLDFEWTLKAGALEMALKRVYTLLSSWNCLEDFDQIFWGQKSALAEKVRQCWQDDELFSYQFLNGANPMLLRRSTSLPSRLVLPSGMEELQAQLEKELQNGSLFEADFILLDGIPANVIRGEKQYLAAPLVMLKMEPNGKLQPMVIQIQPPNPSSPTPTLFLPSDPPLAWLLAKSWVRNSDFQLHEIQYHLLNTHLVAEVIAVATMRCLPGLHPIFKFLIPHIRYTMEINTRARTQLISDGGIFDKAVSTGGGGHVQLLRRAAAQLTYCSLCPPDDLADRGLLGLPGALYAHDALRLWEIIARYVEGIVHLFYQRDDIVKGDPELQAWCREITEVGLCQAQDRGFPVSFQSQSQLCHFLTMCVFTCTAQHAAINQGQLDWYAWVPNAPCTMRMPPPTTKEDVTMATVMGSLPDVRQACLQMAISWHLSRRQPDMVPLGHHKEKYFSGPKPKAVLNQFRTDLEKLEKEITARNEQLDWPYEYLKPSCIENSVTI
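Purified human 12hLO at 150 nM in 25 mM Hepes, 0.01% Triton X-100, pH 7.0, preincubated 15 min at room temperature with compound. Reaction started with 40 uM arachidonic acid, 30 min at room temperature. Hydroperoxide measured by Fe-xylenol orange, 573/405 nm absorbance ratio.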
SW480 rerep: induces DNA re-replication in SW480 colon adenocarcinoma cells; Potency, µM (highest dose often 46.1 µM), usual class: activators; SW480 DNA re-replication, Hoechst DNA content imaging, 48 h; 340,000 compounds, 1.8% hits; AID 624297; note: nearly all actives have a fitted effect of over 55% in size
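SW480 cells exposed to compounds for 48 hr at 37 C, 5% CO2, then Hoechst-stained 40 min. Nuclear DNA content imaged by fluorescence scanning (405 nm excitation, 500-530 nm emission); re-replication scored as increased high-intensity nuclei.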
KB-V1 cytotox: kills drug-selected multidrug resistant KB-V1 cells; Potency, µM (series often up to 46.1 µM), usual class: cytotoxic; AID 1347076; 400,000 compounds, 3.4% hits; KB-V1 MDR cells viability, CellTiter-Glo, 72 h; note: nearly all actives have a fitted effect of over 60% in size
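Readout: CellTiter-Glo luminescence, 10 min after addition. Cells: KB-V1 MDR subline, 72 h at 37 degrees C with compound. Analysis: corrected, normalized data fitted to concentration-effect curves.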
Hits are given with their value; 0 = inactive; ? = inconclusive; - = no result shown; ! = not active in a repeat. Most compounds without a hit are left out; they make up all but 5.8% or so of the library. Unless noted, calls come from the whole dose curve; as a rule, active = well fitted curve in the direction sought with a large enough effect; inconclusive = small, poorly fitted or top-dose-only effect, or another doubt; inactive = no such curve, though single readings can be large; an effect the other way counts as inactive or inconclusive.

SMILES | KB-3-1 cytotox | PINK1 expr mod | MCF10A rereplic | ALOX12 inh | SW480 rerep | KB-V1 cytotox
Cc1cccc(N2C(S)=C(C#N)C(=O)NC2c2ccco2)c1 (centres undefined) | 0 | 0 | ? | 0 | 0 | ?
O=C(NC[C@H]1Cn2c(-c3ccc4c(c3)OCO4)cnc2CO1)Nc1ccc(F)cc1 | - | - | - | 0 | - | -
COc1cc(-c2cnc3c(NC=O)cc(-c4ccccc4)cn23)cc(OC)c1OC | ? | 0 | - | 0 | - | 0
CC[n+]1c(/C=C/Nc2ccccc2)oc2ccc(OC)cc21 | 0 | 0 | 18µM | 0 | ? | 0
CC(C)Cc1nc(OCC(=O)O)c(C#N)c2c1CCCC2 | - | - | - | 0 | - | -
COc1cc2ccc(C(C)=NOC(C)=O)cc2cc1OC | 5.2µM | 0 | - | 0 | - | 2.1µM
CCC(C)Sc1ccc(-c2nc3cc(C)ccn3c2NC2CCCCC2)cc1 (centres undefined) | ? | 14µM | ? | 35µM! | ? | ?
O=C(c1ccc(F)cc1F)N1CCN(S(=O)(=O)c2ccc3c(c2)OCCO3)CC1 | ? | 0 | 0 | 0 | 0 | 16.4µM
N#Cc1c(-c2ccccc2)cc(-c2cccs2)nc1SCC(=O)O | 0 | 0 | 0 | ? | 0 | 0
C=CCn1c(SCc2ccc(C(=O)Nc3nccs3)cc2)nnc1-c1ccc(C)c(Cl)c1 | ? | 0 | 10µM | 0 | ? | 5.2µM
CSc1ccc(NC(=O)c2cc3c(s2)CN(C2CC2)C3)cc1 | - | - | - | 0 | - | -
COc1ccc2cnn(CC(=O)N(Cc3ccccc3)Cc3ccccc3)c(=O)c2c1OC | - | - | - | 0 | - | -
CC(C)c1ccc(C(=O)N2CCN(c3nc4ccccc4o3)CC2)cc1 | - | - | - | 0 | - | -
O=C(NCC(O)COc1cccc(C(F)(F)F)c1)C1CCC1 (centres undefined) | - | - | - | 0 | - | -
COc1ccc(C(=O)NCc2ccc3[nH]c(C)cc3c2)cc1OC | 0 | 0 | 4.6µM | 0 | 0 | 0
Cc1cc(C)c(C(=O)COC(=O)COc2ccc(Cl)c(C)c2)cc1C | - | - | - | 0 | - | -
O=C(CN(Cc1ccccc1Cl)C(=O)c1ccc(CN2CCOCC2)o1)NCc1ccccc1 | 0 | 0 | 0 | 0 | 0 | 11.6µM
COc1cccc(CNC(=O)Cc2ccc(-n3c(=O)[nH]c4ccccc4c3=O)cc2)c1 | 4.11µM | ? | ? | 0 | ? | ?
O=C(CCC(=O)OCC(=O)c1ccccc1)Nc1cccc2cccnc12 | 0 | - | 16.4µM | 0 | 18.4µM | 0
Cc1csc(NC(=O)c2ccc(OCC3CCCO3)cc2)n1 (centres undefined) | 0 | 0 | 0 | 0 | 0 | 13µM
O=C/C=C/c1ccccc1[N+](=O)[O-] | - | - | - | 0 | - | -
Cn1nccc1CN1CCC2(C1)C(=O)N(CCc1ccccc1)c1ccccc12 (centres undefined) | - | - | - | 0 | - | -
COc1ccc2cc(C(=O)NCc3ccco3)c(=O)oc2c1 | 0 | 0 | 0 | 0 | 0 | 0
CCc1nc2c(c(-c3ccc(Cl)cc3)n1)CCN([S+](=O)([O-])c1ccccc1)CC2 | - | - | - | 0 | - | -
COc1ccc(C(=O)C=CNNC(=O)c2ccc(Cl)cc2)cc1 | ? | 0 | 5.8µM | ? | 3.7µM | ?
CC(=O)Nc1c(Br)cc2c(c1Br)Cc1cc([N+](=O)[O-])ccc1-2 | 0 | 0 | ? | 0 | 4.11µM | ?
NC(=O)c1cc(-c2csc(NCCc3ccccc3)n2)ccc1O | 0 | 0 | ? | 31.6µM | ? | ?
COc1ccc(Cl)cc1C(=O)NNC(=S)NC(=O)c1cc(-c2ccc(Cl)cc2)nc2ccccc12 | 0 | 0 | 0 | 50µM | 0 | 0
CC(C)N(C)S(=O)(=O)c1ccc(Cl)c(C(=O)Nc2nnc(C3CCCCC3)s2)c1 | - | - | - | 0 | - | -

Screening results as filed in PubChem BioAssay.
